{"source": "PubChem BioAssay AID463173", "about": "(ICCB-Longwood Screening Facility, Harvard Medical School, 2010)", "note": "The campaign covered roughly 52,000 compounds. About 4,300 (8.3%) were called active. For the sample, actives were picked, then their nearest neighbours and some compounds at random. Values without a mark were called inactive. Rule as the data show it: active = survival mostly below about 52% (no sharp cut-off); inactive = mostly above about 56%.", "data": [{"test_system": "DeltatarO mutant", "assay": "growth inhibition of S. aureus wild type versus tarO mutant, primary screen, teichoic acid synthesis inhibitors, RN4220, OD600 (AID 463173)", "conditions": "OD600, 18 h, stronger effect = lower value, screened at 18.75 µg/mL (by protocol)", "values": [{"smiles": "CC1CCN(S(=O)(=O)c2ccc3c(ccn3CC(=O)NCc3ccc(N(C)C)cc3)c2)CC1", "survival": "77%"}, {"smiles": "Cn1c(=O)cc(SCC(=O)NCc2ccc(F)cc2)c2ccc(Cl)cc21", "survival": "91%"}, {"smiles": "Cc1nc(-c2cccc(S(=O)(=O)N3CCC(C(=O)NCc4ccccc4)CC3)c2)no1", "survival": "109%"}, {"smiles": "COc1ccc(CCNC(=O)c2ccc(Cn3c(=O)c4ccccc4n(Cc4cccc(F)c4)c3=O)cc2)cc1OC", "survival": "78%"}, {"smiles": "O=S(=O)(c1ccc(Br)cc1)c1nc(-c2cccs2)oc1SCc1ccccc1F", "survival": "66%"}, {"smiles": "Cc1ccc(CNC(=O)c2nnn(Cc3ccc(F)cc3)c2N)cc1", "survival": "91%"}, {"smiles": "COc1ccc(NC(=O)Cn2c(=O)n(-c3ccc(CC(=O)NCC4CCCO4)cc3)c(=O)c3ccccc32)c(OC)c1", "note": "(stereo not drawn)", "survival": "102%"}, {"smiles": "Cc1ccc(C)c(N2CCN(C(=O)c3cn(CC(C)C)c(=O)c4c3c3ccccc3n4C)CC2)c1", "survival": "28%"}, {"smiles": "CC(C)Oc1ccc(C(=O)N(Cc2ccc(N(C)C)cc2)Cc2ccco2)cc1", "survival": "59%"}, {"smiles": "O=C(CCSCc1cnn(-c2ccccc2)c1-n1cccc1)NCc1ccccc1F", "survival": "61%"}, {"smiles": "CC(C)NC(=O)c1ccc(Cn2c(=O)c3cccn3c3cccnc32)cc1", "survival": "44% (active)"}, {"smiles": "CCc1ccccc1NC(=O)Cn1nnc(C(=O)NCc2cccc(OC)c2)c1N", "survival": "70%"}, {"smiles": "CC(NC(=O)CSc1n[nH]c(-c2ccccc2Cl)n1)c1nc2ccccc2[nH]1", "note": "(stereo not drawn)", "survival": "72%"}, {"smiles": "CCCCNc1cc(NC2CCCCC2)c2c3c(onc13)-c1ccccc1C2=O", "survival": "92%"}, {"smiles": "Cc1ccc(Cc2c(C)nc3nc(SCC(=O)NC(C)c4ccccc4)nn3c2C)cc1", "note": "(stereo not drawn)", "survival": "53%"}, {"smiles": "O=C(CN1CCC(NC(=O)NC2CCCCC2)CC1)Nc1cccc(I)c1", "survival": "100%"}, {"smiles": "Cc1ccc(Cl)cc1NC(=O)Cn1c(=O)n(C(C)C)c(=O)c2oc3ccccc3c21", "survival": "51%"}, {"smiles": "CCc1cccc(C)c1NC(=O)c1cc(S(=O)(=O)N2CCC3(CC2)OCCO3)ccc1F", "survival": "116%"}, {"smiles": "COc1ccc(-c2noc(CC(=O)N(C)c3ccccc3F)n2)cc1", "survival": "87%"}, {"smiles": "O=C(CSc1nnc2ccc3ccccc3n12)Nc1ccccc1Cl", "survival": "76%"}, {"smiles": "O=S(=O)(Nc1nc2ccccc2nc1Nc1ccccc1Br)c1ccccc1", "survival": "112%"}, {"smiles": "Cc1ccc(OCC(=O)Nc2cccc(-c3nc4ccccc4s3)c2)cc1", "survival": "47% (active)"}, {"smiles": "COc1ccc(-c2noc(CSc3nnc(-c4ccncc4)n3-c3ccc(OC)cc3)n2)cc1", "survival": "92%"}, {"smiles": "Cn1nc(-c2ccc(C(=O)Nc3cccc(C(F)(F)F)c3)cc2)c2ccccc2c1=O", "survival": "57%"}, {"smiles": "COc1cc(NC(=O)Cn2nc(Cc3cccnc3)c3ccccc3c2=O)cc(OC)c1OC", "survival": "71%"}, {"smiles": "Cc1ccc(NS(=O)(=O)c2ccc3c(c2)n(C)c(=O)n3C)cc1C", "survival": "67%"}, {"smiles": "Fc1ccc2ncc3c(-c4ccccc4)n[nH]c3c2c1", "survival": "83%"}, {"smiles": "Cc1ccc(-c2nc3sc(CCNC(=O)c4ccco4)c(C)n3n2)cc1", "survival": "87%"}, {"smiles": "CC1CCCCN1C(=O)c1cc(-c2ccc(Br)cc2)on1", "note": "(stereo not drawn)", "survival": "66%"}, {"smiles": "CCc1nc2ccccc2n1CCCCOc1ccc(C)cc1", "survival": "1% (active)"}, {"smiles": "Cc1ccccc1Cn1c(CCCNC(=O)C2CCCCC2)nc2ccccc21", "survival": "90%"}, {"smiles": "CCOc1ccc(N(C(C)C(=O)NCCSc2ccc(C)cc2)S(C)(=O)=O)cc1", "note": "(stereo not drawn)", "survival": "45%"}, {"smiles": "CC(SC(=S)N1CCCCCC1)C(=O)O", "note": "(stereo not drawn)", "survival": "90%"}, {"smiles": "COc1cc2c(cc1OC)C(COc1ccc3c(C)cc(=O)oc3c1)N(C(=O)c1ccc(C)c(C)c1)CC2", "note": "(stereo not drawn)", "survival": "74%"}, {"smiles": "Cc1cc(Nc2cccc(C(F)(F)F)c2)nc2ccc(NC(=O)c3ccc(=O)[nH]c3)cc12", "survival": "37% (active)"}, {"smiles": "COc1ccc(-c2cc3ncc(C(=O)c4cc([N+](=O)[O-])ccc4O)cn3n2)cc1", "survival": "33% (active)"}, {"smiles": "COc1ccc(N(C)C(=O)c2cn(C)c(=O)c3cc(OC)c(OC)cc23)cc1", "survival": "177%"}, {"smiles": "O=C(NCCC1=CCCCC1)C1CC(O)CN1C(=O)Nc1ccccc1", "note": "(stereo not drawn)", "survival": "87%"}, {"smiles": "Cc1ccc2nc(-c3ccc(F)cc3)c(NC(C)(C)CC(C)(C)C)n2c1", "survival": "12% (active)"}, {"smiles": "CC(=O)Nc1ccc2nc(SCCOc3ccccc3Cl)sc2c1", "survival": "3% (active)"}, {"smiles": "O=C(c1cnc2c(c1)COc1ccccc1-2)c1ccccc1O", "survival": "3% (active)"}, {"smiles": "COc1ccc(OC)c(CNC(=O)CCn2c(=O)c3cccn3c3ccc(F)cc32)c1", "survival": "58%"}, {"smiles": "Cc1cc(C)nc(NS(=O)(=O)c2ccc(NC(=O)COc3ccc(C(C)(C)C)cc3)cc2)n1", "survival": "56%"}]}]}
